From PubChem BioAssay
VHR inh abs = VHR1 phosphatase inhibitors, primary screen, biochemical, absorbance, uHTS | Dual specificity protein phosphatase 3 (Homo sapiens), P51452 | recombinant VHR phosphatase, pNPP absorbance | inhibition, % at 13.3 µM | actives 0.52% (n = 290,000) | AID 1654, 2009; in the data active = inhibition above about 50%
3CLpro inhibitor = SARS-CoV 3CLpro protease inhibitors, primary screen, biochemical, quenched FRET. AID 1706, 2009. inhibition, % at 6 µM. actives 0.14% (n = 290,000). Replicase polyprotein 1ab (Severe acute respiratory syndrome coronavirus), P0C6X7. recombinant SARS-CoV 3CLpro, quenched FRET peptide cleavage; in the data active = inhibition above about 12%
CCHFV vOTU inh = CCHFV vOTU protease inhibitors, primary screen, biochemical, Pep-AMC substrate, fluorescence. Crimean-Congo hemorrhagic fever virus L polyprotein viral ovarian tumor (vOTU) protease …. inhibition, % at 11.5 µM. actives 0.55% (n = 370,000). AID 651958, 2012; also: 0% = vehicle wells with enzyme and 100% = no enzyme wells
FBA Mtb inh = Mtb FBA enzyme inhibitors, primary screen, biochemical, fluorescence, strain H37Rv; Fructose-bisphosphate aldolase (Mycobacterium tuberculosis (strain ATCC 25618 / H37Rv)), …; purified M. tuberculosis FBA, fluorescence read-out; inhibition, % at 1 µM; actives 2.3% (n = 360,000); in the data active = inhibition above about 27%;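 also: 0% = vehicle and 100% = reference inhibitor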
RecA intein inh = Mtb RecA intein splicing inhibitors, primary screen, biochemical, fluorescence, HTS; Protein RecA (Mycobacterium tuberculosis (strain ATCC 25618 / H37Rv)), P9WHJ3; cell-free RecA intein splicing; inhibition, % (concentration not given with the values); actives 0.75% (n = 290,000); in the data active = inhibition above about 30%;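 also: 0% = vehicle wells and 100% = reference inhibitor control wells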
Target sequence (P9WHJ3 whole entry, looked up): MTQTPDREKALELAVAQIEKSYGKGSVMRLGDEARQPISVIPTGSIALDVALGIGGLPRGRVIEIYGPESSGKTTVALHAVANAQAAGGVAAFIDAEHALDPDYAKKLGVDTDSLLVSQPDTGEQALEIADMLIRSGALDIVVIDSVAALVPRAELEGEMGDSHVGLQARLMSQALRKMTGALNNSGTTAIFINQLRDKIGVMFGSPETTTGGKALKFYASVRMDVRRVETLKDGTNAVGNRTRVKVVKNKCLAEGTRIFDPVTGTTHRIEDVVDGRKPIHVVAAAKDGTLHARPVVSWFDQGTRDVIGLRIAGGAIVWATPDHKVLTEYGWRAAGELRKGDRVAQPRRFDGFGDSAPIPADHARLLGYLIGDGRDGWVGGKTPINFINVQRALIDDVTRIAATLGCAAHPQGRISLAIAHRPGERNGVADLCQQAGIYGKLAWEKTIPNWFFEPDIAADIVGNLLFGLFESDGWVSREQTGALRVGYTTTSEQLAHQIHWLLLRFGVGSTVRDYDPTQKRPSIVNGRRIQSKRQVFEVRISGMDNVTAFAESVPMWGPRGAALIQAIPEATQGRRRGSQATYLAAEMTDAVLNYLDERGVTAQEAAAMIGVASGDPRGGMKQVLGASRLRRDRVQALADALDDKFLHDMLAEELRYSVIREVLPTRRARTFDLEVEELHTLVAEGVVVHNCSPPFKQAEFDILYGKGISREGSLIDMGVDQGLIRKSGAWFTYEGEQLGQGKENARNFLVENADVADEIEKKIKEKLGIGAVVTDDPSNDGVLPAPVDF
GDH-TPI counter-1 = GDH-TPI coupling enzyme inhibitors, primary screen, artefact control for M. tuberculosis FBA inhibitor project, biochemical, absorbance, full deck; actives 1.2% (n = 360,000); inhibition, % at 4.8 µM; GDH-TPI coupled enzyme counterscreen, NADH absorbance;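 also: 0% = DMSO wells and 100% = wells lacking the enzyme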
Mtb FBA confirm = M. tuberculosis aldolase blockers, biochemical, fluorescence, strain H37Rv, confirmation. shares compounds with FBA Mtb inh. actives 78% (n = 5,600). inhibition, % at 1 µM. purified M. tuberculosis FBA, fluorescence read-out; in the data active = inhibition above about 27%;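 also: 0% = vehicle wells and 100% = reference inhibitor wells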
GDH-TPI counter-2 = GDH-TPI coupling enzyme inhibitors, artefact control for M. tuberculosis FBA inhibitor project, biochemical, fluorescence, high throughput; GDH-TPI coupled enzyme counterscreen; actives 81% (n = 5,600); shares compounds with FBA Mtb inh; inhibition, % at 1 µM; in the data active = inhibition above about 10%
GDH-TPI DR = GDH-TPI coupling enzyme inhibitors, dose response, artefact control for M. tuberculosis FBA inhibitor project, biochemical, fluorescence, IC50 | GDH-TPI coupled enzyme assay, artifact counterscreen | IC50, µM | shares compounds with FBA Mtb inh | actives 79% (n = 170); call rule not given here
Active calls of the source: *; i = inactive; · = not tested or not shown; + = active, no number. Only some compounds are listed: those with a hit (about 4.7% of all), similar ones and a draw of the others. Rule as the data show it, unless noted: active = inhibition above about 30%; inactive = the rest.

SMILES	VHR inh abs	3CLpro inhibitor	CCHFV vOTU inh	FBA Mtb inh	RecA intein inh	GDH-TPI counter-1	Mtb FBA confirm	GDH-TPI counter-2	others
O=C(N/N=C/c1cc([N+](=O)[O-])cc([N+](=O)[O-])c1O)C(O)(c1ccccc1)c1ccccc1	·	·	21	-13	·	4	·	·
CCOC(=O)C1=C(COC(=O)C2CC(=O)N(c3ccc(C)cc3)C2)NC(=O)NC1C (configuration not stated)	·	·	8	65*	0	4	138*	89*
COc1ccc(CCNC(=O)c2cc3c(=O)n4ccccc4nc3n(Cc3ccco3)c2=N)cc1OC	20	-7	-10	-2	-8	-3	·	·
Cc1cc(NC(=O)COC(=O)C2CC(=O)N(c3ccccc3Cl)C2)no1 (configuration not stated)	-14	6	-2	1	-1	5	·	·
Cc1cc(C)c(C)c(S(=O)(=O)N(C)CCc2ccccn2)c1C	·	·	-10	-1	·	-3	·	·
CC(C)(C)OC(=O)NCc1ccc(CNC(=O)c2[nH]cnc2C(=O)Nc2ccccc2F)cc1	·	·	16	0	·	15	·	·
N#Cc1cc(-c2cccc(Cl)c2)c[nH]c1=O	13	3	7	46*	5	15	10	7	GDH-TPI DR=4.1*
CCOC(=O)c1c(-c2ccccc2)oc2ccc(OCC(O)CN(C)C)cc12 (configuration not stated)	14	2	-48	48*	1	6	44*	32*
Cn1c2ccc(F)cc2c2ncn(CC3CCCO3)c(=O)c21 (configuration not stated)	6	5	-17	27*	-1	17	176*	180*
O=C(Nc1ccc2c(c1)nc1n2CCN(C2CCCCC2)C1)NC1CCCCC1	39	2	·	·	7	·	·	·
Nc1nc(N2CCCCC2)nc2ccccc12	10	2	-13	31*	0	13	44*	37*
O=C(Cc1cccc2ccccc12)Nc1ccc(-c2cc3ccccc3oc2=O)cc1	2	2	-38	53*	-14	22	75*	49*
CC(=O)NC(c1cccc(F)c1)c1nc(-c2ccc(C)c(C)c2)cs1 (configuration not stated)	·	·	15	-4	·	8	·	·
C=CCOc1ccc2c(OC)c3ccoc3nc2c1OC	8	-3	-46	87*	11	1	40*	28*
COc1nc(NCCc2ccc(OC)c(OC)c2)nc(OC)n1	-7	2	5	0	·	9	·	·
O=C(CSc1nc(-c2ccco2)cc(C(F)(F)F)n1)N1CCN(c2ccc(Cl)cc2)CC1	18	5	17	0	2	15	·	·
C=CCCC(=O)N1C[C@H]2CON(C)[C@H]2C[C@H]1c1ccc(Br)cc1	·	·	20	1	·	5	·	·
Cc1ccc(P(=O)(CC(=O)O)c2ccc(C)cc2)cc1	18	1	-9	-7	0	4	·	·
COC(=O)c1cc(S(=O)(=O)NCC2CCN(C(=O)C(=O)c3cccs3)CC2)cs1	·	·	19	·	·	·	·	·
CCOC(=O)COc1ccc2c(c1)C(=O)CC(C)(C)O2	4	-9	-150	48*	-11	20	23	6	GDH-TPI DR=2.9*
Cc1cc(C)c(C)c(S(=O)(=O)N2CCC(C(=O)NNC(=O)c3ccccc3O)CC2)c1C	·	·	-2	39*	10	4	133*	113*
COc1ccc2c(COC(=O)[C@H](C)NS(=O)(=O)c3ccccc3F)cc(=O)oc2c1	·	·	-52	109*	·	20	+	153*
Cc1nc2ccc(NC(=O)N3CCOCC3)cc2s1	-12	1	24	0	-5	-5	·	·
N#Cc1c(F)cccc1N1CCC(C#N)CC1	14	2	-21	31*	-1	6	154*	115*
COC(=O)/C=c1\[nH]c2nnc(C)n2c1=O	-4	-2	-51	84*	-1	9	+	+
SMILES	VHR inh abs	3CLpro inhibitor	CCHFV vOTU inh	FBA Mtb inh	RecA intein inh	GDH-TPI counter-1	Mtb FBA confirm	GDH-TPI counter-2	others
COC(=O)c1cc(=O)c2cccc(OC)c2[nH]1	31	-3	-31	43*	-11	16	+	+
CN(C)S(=O)(=O)c1cccc(-c2cn3ccccc3n2)c1	-4	-4	-2	8	-3	3	·	·
COc1ccc2cc(/C(C)=N/NC(=O)c3cc(-c4cccnc4)nc4ccccc34)ccc2c1	10	-4	-12	34*	-2	12	105*	89*
CCOc1cc(S(=O)(=O)NCCc2ccccc2C)c(OCC)cc1-n1cnnn1	-6	0	-28	51*	3	7	22	12*
COc1ccc(NC(=O)CCc2nnc3ccc(NCc4ccco4)nn23)cc1	6	-5	-12	-1	2	1	·	·
OCc1ccc2c(c1)c(-c1ccc3c(c1)OCCO3)c(-c1ccccc1)n2-c1ccccc1	·	·	-1	62*	·	-2	10	3	GDH-TPI DR=1.4*
CC1(C)CC(=O)c2cc(OCC(=O)NCCN3CCOCC3)ccc2O1	24	3	-49	34*	-7	3	57*	40*
COc1cccc(-c2nc3c(c(=O)[nH]c(=O)n3Cc3ccccc3)n2CCO)c1OC(F)F	5	5	5	12	·	2	·	·
Cc1ccc2nc(NCCCO)nc(-c3ccccc3)c2c1	12	2	-32	31*	-248	5	+	+
CCc1cc(=O)oc2c(C)c(OC(C)C(=O)N3CCC[C@@H]3C(=O)O)ccc12 (some centres not stated)	4	4	-4	42*	·	18	54*	61*
COC(=O)C1=C(C)N(Cc2cccc(C(F)(F)F)c2)C(=NCC2CC2)NC1c1ccccc1C(F)(F)F (configuration not stated)	·	·	24	·	·	·	·	·
